Outcome and AC50 data for 39 molecules are collected here from PubChem BioAssay (EPA / NIEHS).

As usually defined, the AC50 is the midpoint of the concentration-response curve, whichever way the signal moves.

Several values for one entry are separate records, joined by “and”; a condition that tells them apart may be missing. Equal values may be shown once. Where a structure was tested more than once in an assay, its records may differ in their call. Activity calls are given as the source filed them. How the source made its calls: active means hit-call score of the fitted dose curve at least 0.9, where 1 is the maximum; inactive means score below 0.9.

Read-out in this assay: Vascular cell adhesion molecule 1 (VCAM1), VCAM1 (gene 7412)
In words: BSK_hDFCGF_VCAM1: BioMAP Diversity Plus: hDFCGF Assay for Vascular cell adhesion molecule 1 (VCAM1) Biomarker Activity (AID 2283065). The note with it: primary human foreskin fibroblasts; actives raise or lower the signal. As to the method: BSK_hDFCGF is a cell-based, multiplexed-readout assay that uses foreskin fibroblast, a human skin primary cell, with measurements taken at 24 hours after chemical dosing in a 96-well plate.BSK_hDFCGF_VCAM1 is an assay component measured in the BSK_hDFCGF assay. It measures VCAM-1 antibody related to regulation of gene expression using ELISA technology.Data from the assay component BSK_hDFCGF_VCAM1 was analyzed into 1 assay endpoint. This assay endpoint, BSK_hDFCGF_VCAM1, was analyzed with bidirectional fitting relative to DMSO as the negative control and baseline of activity. Using a type of binding reporter, gain or loss-of-signal activity can be used to understand changes in the signaling as they relate to the gene VCAM1. Furthermore, this assay endpoint can be referred to as a primary readout, because this assay has produced multiple assay endpoints where this one serves a signaling function. To generalize the intended target to other relatable targets, this assay endpoint is annotated to the cell adhesion molecules intended target family, where the subfamily is Immunoglobulin CAM.
The levels of cell surface (or secreted, indicated by the prefix "s") biomarker endpoints were measured by ELISA. Overt cytotoxicity to cells in confluent adherent cultures (all systems other than the BT system) was assessed by measuring total protein levels using sulforhodamine B (SRB) staining in parallel cultures at the time of biomarker measurements, indicated as SRB endpoints. For proliferation assays for adherent cell types, individual cell types are cultured at sub-confluence and relative cell numbers quantified by SRB staining at time points optimized for each system (48 h: 3C and CASM3C systems; 72 h: BT and HDF3CGF systems; 96 h: SAg system). SRB was performed by staining cells with 0.1% SRB after fixation with 10% TCA and reading wells at 560 nm.Viability and proliferation of PBMC (T cells) was quantified by Alamar Blue reduction for the SAg and BT systems. For PBMC viability (referred to as PBMC Cytotoxicity within the assay endpoint names), cells were plated (75,000/well in a 96-well plate) and then chemical samples added for 1 h before addition of activators, SEB and TSST-1 (20 ng/mL final concentration each). Cells were incubated for 90 h. Then, Alamar Blue (20 uL/well) (Invitrogen, Cat DAL1100) was added for 6 h, and the plates were read with a fluorescence microplate reader at 546/580 nm (excitation/emission). For PBMC proliferation, cells were plated and activated as above but incubated for only 16 h prior to addition of Alamar Blue. Plates were read after 6 h.
In the case of `Cc1ccc(O)cc1C`, the outcome was inactive.
For the molecule `CCCCc1ccccc1`, the result was inactive.
Take `CC(C)(C)c1ccccc1OP(=O)(Oc1ccccc1)Oc1ccccc1`: the AC50 is 20 µM (active).
For the molecule `CCOP(=S)(OCC)SCSc1ccc(Cl)cc1`, the concentration at half-maximal activity (AC50) was 3.97 µM (active).
`N#Cc1c(-c2ccc(Cl)cc2)[nH]c(C(F)(F)F)c1Br`: the AC50 was 2.9 µM (active).
Turning to `C=CC(=O)OCC(F)(F)C(F)F`, the AC50 is 20 µM (active) and 11.1 µM (active).
As for `CSC(C)(C)C=NO`, the outcome was inactive.
With `CCOP(=S)(S)OCC`, the result was inactive.
Still for that read-out and setting: the result for `COCCOCCO` reads “inactive”.
Same read-out and setting: with `c1nc[nH]n1` the entry was “inactive”.
As for `CCOP(=S)(Oc1ccc([N+](=O)[O-])cc1)c1ccccc1` (stereo not given), the AC50 is 7.62 µM (active).
On to `OCC(F)(F)OC(F)(F)C(F)(F)OC(F)(F)C(F)(F)OC(F)(F)F`, for which the outcome was inactive and the AC50 is 19.3 µM (active).
As for `Cc1ccc(N)cc1N`, the result was inactive.
On the same count and under the same terms, with `c1cc2c3c(cccc3c1)CC2` the entry was “inactive”; with `CC(C)(C)c1ccc(O)cc1`, “inactive”; with `CCOS(=O)(=O)OCC`, “inactive”.
Still for that read-out and setting: the result for `Nc1ccc([N+](=O)[O-])cc1Cl` reads “inactive”.
On the same count and under the same terms, the result for `CC(Cc1ccc(OCC(=O)O)cc1)NCC(O)c1csc(C(F)(F)F)n1` (stereo not given) reads “inactive”.
`CN(C)C(=O)Cl`: the outcome was inactive.
In the case of `[N-]=[N+]=[N-]`, the outcome was inactive.
`COP(N)(=S)OC`: the result was inactive.
On the same count and under the same terms, the result for `c1ccc2c(c1)sc1ccccc12` reads “inactive”; that for `CCOc1ccc(C(C)(C)COCc2cccc(Oc3ccccc3)c2)cc1`, “inactive”.
On the same count and under the same terms, with `CC(Cl)(Cl)C(=O)O` the entry was “inactive”; with `CCC1(c2ccccc2)C(=O)N=C(O)NC1=O` (stereo not given), “inactive”.
Still for that read-out and setting: with `ClC(Cl)(Cl)c1ccccc1` the entry was “inactive”; with `c1ccc(OP(Oc2ccccc2)Oc2ccccc2)cc1`, “inactive”; with `Nc1ccc2ccccc2c1`, “inactive”.
`CCOC(=O)c1ccccc1C(=O)OCC`: the result was inactive.
`O=[N+]([O-])c1ccccc1`: the result was inactive.
Same read-out and setting: with `CCC(C)(C)c1ccc(O)cc1` the entry was “inactive”.
In the case of `C=CC(=O)OCC(CC)(COC(=O)C=C)COC(=O)C=C`, the AC50 was 1.07 µM (active).
Turning to `N#Cc1cc([N+](=O)[O-])ccc1N`, the result was inactive.
On to `O=C(O)C(Cl)Cl`, for which the result was inactive.
In the case of `O=C(O)C1C(C(=O)O)C2(Cl)C(Cl)=C(Cl)C1(Cl)C2(Cl)Cl` (stereo not given), the result was inactive.
The same measure, in the same setting: the result for `OCC(F)(F)OC(F)(F)C(F)(F)OC(F)(F)CO` reads “inactive”; that for `COP(=O)(O)OC`, “inactive”.
Turning to `ClC(Cl)=C(c1ccc(Cl)cc1)c1ccccc1Cl`, the AC50 was 2.68 µM (active).
On to `CC(O)C(F)(F)C(F)(F)F` (stereo not given), for which the outcome was inactive.
